VACV Venus inh: inhibitors of vaccinia virus (Venus reporter) | Vaccinia virus Venus reporter expression, fluorescence | actives 0.46% (n = 330,000) | Potency, µM (top dose mostly 36.5 µM), for the others: at the highest dose activity change, negative = inhibition, hits mostly inhibitors; calls by dose curve; tested in A549 cells; note: potency is the fitted concentration of half-maximal effect; nearly all actives have a fitted effect of over 30% in size
FMDV inh: foot and mouth disease virus antiviral activity. actives 1.2% (n = 410,000). Potency, µM (titrated, usually from 57.9 µM), without a hit: top-dose activity change, negative = inhibition, actives largely listed as inhibitors. AID 1159524. FMDV antiviral cell-based qHTS; calls by dose curve; tested in HEK293T cells; note: read-out not given here; potency is the fitted concentration of half-maximal effect; nearly all actives have a fitted effect of over 45% in size
LASV entry inh: blocks Lassa virus binding to or entry into cells; Lassa virus pseudotype entry inhibition, cell reporter; Potency, µM (top dose mostly 37.9 µM), for the others: top-dose activity change, negative = inhibition, hits mostly inhibitors; actives 1.2% (n = 300,000); AID 540256; calls by dose curve; tested in HEK293 cells; note: potency is the fitted concentration of half-maximal effect; nearly all actives have a fitted effect of over 50% in size
Marburg entry inh: inhibitors of Marburg virus binding or cell entry; Marburg virus pseudotyped entry inhibition, cell reporter; Potency, µM (titrated, usually from 37.8 µM), for inactives: top-dose activity change, negative = inhibition, hits mostly inhibitors; actives 1.8% (n = 300,000); AID 540276; calls by dose curve; tested in HEK293 cells; note: potency is the fitted concentration of half-maximal effect
HCMV inh: human cytomegalovirus inhibition. HFF cells, HCMV-luciferase reporter, 72 h; hits give low values. activity change, negative = inhibition, % at 57.5 µM. actives 4.5% (n = 410,000). AID 1259415; in the data active = activity change below about -60%; inconclusive = no clear call, values can overlap the other calls; inactive = above about -39%
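Screen run at 2 compound doses on HFFs infected with reporter HCMV, MOI 1 PFU/cell. Luciferase activity from cell lysates at 72 h post infection gave inhibition relative to buffer-only and Salinomycin wells.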
Vaccinia mCherry: inhibitors of vaccinia virus infection (mCherry reporter signal); AID 720579; Vaccinia virus mCherry reporter infection, fluorescence; Potency, µM (top dose mostly 36.5 µM), for the others: at the highest dose activity change, negative = inhibition, most hits filed as inhibitors; actives 0.63% (n = 310,000); calls by dose curve; tested in A549 cells; note: potency is the fitted concentration of half-maximal effect; nearly all actives have a fitted effect of over 35% in size
Active calls of the source: *; [ ] = remark or other dose. Only some compounds are listed: those with a hit (about 6.5% of all), similar ones and a draw of the others. % is set by controls: 0 for no effect and ±100 for the full control effect.

Screening Cn1cc(CN2CCOc3ccc(C(O)C4CCCCC4)cc3C2)cn1 (stereo not given) returned VACV Venus inh -9.6%, FMDV inh -28.5% and Vaccinia mCherry -5.6%.
`Cc1ccc(Cl)cc1N(C)C(=O)c1cnc(N2CCOCC2)c2ccccc12` gave VACV Venus inh -11.0%, FMDV inh -14.5%, LASV entry inh -18.1%[46.1 µM], HCMV inh -5.1 and Vaccinia mCherry -7.2%.
Screening C[C@@H]1CN(C2CCN(S(=O)(=O)Cc3ccccc3)CC2)C[C@H](C)O1 returned Marburg entry inh -0.1%.
`Cc1ncccc1C(=O)N1CCCC(c2cc(C(=O)Nc3ccc(C(C)(C)C)cc3)no2)C1` (stereo not given) gave VACV Venus inh -10.8%, FMDV inh 0.0%, HCMV inh -18.3 and Vaccinia mCherry 5.6%.
For CN(C(=O)c1cnc(N2CCN(c3ncccn3)CC2)c2ccccc12)c1ccc(Cl)cc1 the results were VACV Venus inh -5.4%, FMDV inh 20µM*, LASV entry inh inconclusive, Marburg entry inh inconclusive, HCMV inh inconclusive and Vaccinia mCherry -16.4%.
For Cc1ccc(C)c(OCC(=O)N/N=C/c2c(C)nn(-c3ccccc3)c2Cl)c1C the results were VACV Venus inh -11.2%, FMDV inh -17.1%, LASV entry inh inconclusive, Marburg entry inh 11.1%, HCMV inh -67.8* and Vaccinia mCherry inactive.
For CC(=O)C1=C(C)N(Cc2ccccc2)C(=O)NC1c1cccc(C(F)(F)F)c1 (stereo not given) the results were Marburg entry inh -6.8%[14.2 µM].
Screening Cc1ccc(N=C2N=C(N)c3ccccc32)cc1C returned FMDV inh -6.2%, LASV entry inh inconclusive, Marburg entry inh inconclusive and HCMV inh -62.7*.
Screening NC(=O)N=Nc1c2[nH]c3ccccc3nc-2c2ccccc12 returned VACV Venus inh -11.7%, FMDV inh inconclusive, LASV entry inh inconclusive, Marburg entry inh inconclusive, HCMV inh -98.8* and Vaccinia mCherry inactive.
`CC(=O)c1c[nH]c(C(=O)NCC2CCCO2)c1` (stereo not given) gave FMDV inh -3.4%, LASV entry inh -4.0%, Marburg entry inh -1.0% and HCMV inh 32.3.
Screening CCCCCn1c(=O)c(C(=O)Nc2ccccc2N)c(O)c2ccccc21 returned FMDV inh -19.4% and HCMV inh -37.7.
Cc1nc2ncccn2c1-c1csc(Nc2ccccc2)n1 was read as VACV Venus inh inconclusive, FMDV inh inconclusive, LASV entry inh -12.4%, Marburg entry inh inconclusive, HCMV inh 41.5 and Vaccinia mCherry -23.5%.
For COc1ccc(OC)c(CNc2ccc([N+](=O)[O-])cc2C)c1 the results were VACV Venus inh -4.0%, FMDV inh inconclusive, LASV entry inh -0.9%, Marburg entry inh -26.5%[46.1 µM], HCMV inh -91.3* and Vaccinia mCherry -17.9%.
Screening CC(=O)c1cccc(-c2ccnc3c2CC(C(=O)Nc2ccc(C(C)C)cc2)O3)c1 (stereo not given) returned VACV Venus inh 5.3%, FMDV inh -13.7%, HCMV inh -82.3* and Vaccinia mCherry 46.0%.
`COc1ccc(N2CCN(CCCNC(=O)c3cnn(-c4ccc(F)cc4)c3-n3cccc3)CC2)cc1` gave VACV Venus inh -28.0%, FMDV inh inconclusive, LASV entry inh inconclusive, HCMV inh -16.7 and Vaccinia mCherry inconclusive.
COc1ccc(C(=O)NNC(=S)NC(=O)c2ccc(OC)cc2)cc1 was read as FMDV inh -11.2% and HCMV inh -92.2*.
For CCN(CC(=O)Nc1c(F)cccc1F)C(=O)c1ccc(OC)c(S(=O)(=O)NC2CCCC2)c1 the results were VACV Venus inh -11.8%, FMDV inh 34.5%, HCMV inh -71.6* and Vaccinia mCherry -10.3%.
Screening Cc1nn(C)c(C)c1NC(=O)CCl returned VACV Venus inh inconclusive, FMDV inh -7.1%, LASV entry inh 11.2µM*, Marburg entry inh 2.7%[46.1 µM], HCMV inh -69.7* and Vaccinia mCherry inconclusive.
`CN(c1ccc(OCC(=O)Nc2ccc3[nH]c(=O)[nH]c3c2)cc1)S(=O)(=O)c1ccc(Cl)cc1` gave FMDV inh -7.9%, LASV entry inh 23.1µM*, Marburg entry inh inconclusive and HCMV inh -0.7.
CCOC(=O)c1c(NC(=O)COC(=O)c2nccnc2N)sc2c1CCC2 was read as FMDV inh -37.8% and HCMV inh 33.6.
CCOC(=O)Cc1csc(NC(=O)c2ccc(S(=O)(=O)N3CCOCC3)cc2)n1 was read as VACV Venus inh -11.4%, FMDV inh -19.8%, LASV entry inh -3.4%, Marburg entry inh inconclusive, HCMV inh 10.8 and Vaccinia mCherry -3.8%.
Screening COc1cc(-c2ccc(NC(=O)NC3CC3)c(OC)c2)ccc1NC(=O)NC1CC1 returned HCMV inh -77.3*.
Screening COc1ccc(CCNC(=O)c2cnn(-c3nccc(-c4ccco4)n3)c2C)cc1 returned VACV Venus inh -5.3%, FMDV inh 39.5% and Vaccinia mCherry -18.4%.
Cc1oc(-c2ccccc2Cl)nc1CN1CCCC1c1ccc(F)cc1 (stereo not given) was read as FMDV inh 0.0% and HCMV inh 16.3.
`Cc1ccc(CN2CCC(CNC(=O)c3cc4ccc5cccnc5c4[nH]3)CC2)cc1` gave VACV Venus inh inconclusive, FMDV inh -28.9%, LASV entry inh inconclusive, HCMV inh -106.0* and Vaccinia mCherry inconclusive.
`Cc1ccc(CN2[C@@H](CC3CCCCC3)COCCS2(=O)=O)cc1` gave VACV Venus inh -19.5%, FMDV inh -23.0%, HCMV inh -70.3* and Vaccinia mCherry -3.8%.
`CCc1ccc2occ(CC(=O)Nc3c(C(=O)c4ccc(F)cc4)oc4ccccc34)c2c1` gave VACV Venus inh -15.8%, FMDV inh -14.1%, LASV entry inh -2.6%[46.1 µM], Marburg entry inh 4.8%[46.1 µM], HCMV inh 1.1 and Vaccinia mCherry -8.5%.
Screening C/C(=N\OCc1cccc(C(=O)O)c1)c1ccc(Cl)cc1 returned VACV Venus inh -6.0%, FMDV inh 10µM*, LASV entry inh inconclusive, Marburg entry inh inconclusive, HCMV inh 74.3 and Vaccinia mCherry inactive.
`CN(C)c1ccc2nc3ccc(=O)cc-3sc2c1` gave VACV Venus inh inconclusive, FMDV inh 74.7%, HCMV inh -78.0* and Vaccinia mCherry 73.2%.
NC(=O)c1cc2c3ccccc3ccn2c1-c1ccccc1 was read as FMDV inh 28.8% and HCMV inh -99.0*.

Screening results: PubChem BioAssay, National Center for Advancing Translational Sciences (NCATS)
